# Data published in PubChem BioAssay.
# Active and inactive are the calls of the source. Unless noted, how the calls were made is not given here.
# Experiments:
# [1] = resazurin metabolic signal in HepG2 cells – cell-based, resazurin fluorescence, 24 h, PK04 Diversity Set, profiling panel (AID 1172); settings: HepG2 viability, higher = more signal; further: test concentration not given here
# [2] = budding yeast growth changes without added modifier – OD600, strain BY4716, 24 h, basal condition, primary screen (AID 1173); settings: S. cerevisiae BY4716 growth, OD600, 24 h; higher = more signal, called active from +8 up or from −8 down
# [3] = viability profiling in MM1S myeloma cells – cell-based, resazurin fluorescence, basal, 24 h, PK04 Diversity Set, profiling panel (AID 1174); settings: higher = more signal, called active from +8 up or from −8 down;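 further: MM1S multiple myeloma cell line; test concentration not given here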
# [4] = target: Dihydroorotate dehydrogenase (quinone), mitochondrial (Plasmodium falciparum (isolate 3D7)) (UniProt Q08210); test: inhibition of P. falciparum DHODH – biochemical, C-terminal His tag, absorbance 600 nm, primary screen (AID 1175); settings: PfDHODH enzyme, DCIP absorbance 600 nm; higher = more signal, called active from +8 up or from −8 down;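 further: recombinant parasite enzyme with a five histidine tag at its C terminus; test concentration not given here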
# Chain of Dihydroorotate dehydrogenase (quinone), mitochondrial (Plasmodium falciparum (isolate 3D7)) (Q08210 whole entry, looked up): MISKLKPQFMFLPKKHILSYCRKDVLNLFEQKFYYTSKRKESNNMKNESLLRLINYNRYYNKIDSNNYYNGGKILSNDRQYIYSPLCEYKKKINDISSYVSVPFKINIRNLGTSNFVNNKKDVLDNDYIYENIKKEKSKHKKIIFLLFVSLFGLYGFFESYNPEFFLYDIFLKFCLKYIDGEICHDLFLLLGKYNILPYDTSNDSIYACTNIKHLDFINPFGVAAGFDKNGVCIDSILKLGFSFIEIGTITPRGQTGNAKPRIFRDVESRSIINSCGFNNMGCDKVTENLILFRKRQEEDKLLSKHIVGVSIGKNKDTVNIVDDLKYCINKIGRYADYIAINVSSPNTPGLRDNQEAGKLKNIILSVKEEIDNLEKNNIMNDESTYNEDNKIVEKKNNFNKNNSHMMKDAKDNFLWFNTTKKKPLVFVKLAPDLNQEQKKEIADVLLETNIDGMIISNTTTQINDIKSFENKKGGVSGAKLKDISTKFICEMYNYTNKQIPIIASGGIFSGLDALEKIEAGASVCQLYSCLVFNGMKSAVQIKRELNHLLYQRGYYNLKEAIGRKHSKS
# [5] = inhibition of PAO1 biofilm formation – strain PAO1, LB-PBS medium, absorbance 600 nm, primary screen (AID 1176); further: test concentration not given here; settings: P. aeruginosa PAO1 growth/biofilm, A600, 12 h; higher = more signal
# [6] = growth modulation of vineyard yeast isolate – strain RM11-1a, OD600, basal, 24 h, primary screen (AID 1177);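 further: cultures grown under basal conditions with no added stressor; test concentration not given here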; settings: S. cerevisiae RM11-1a growth, OD600, 24 h; higher = more signal, called active from +8 up or from −8 down
# [7] = growth of efflux-deficient E. coli DRC39 – strain DRC39, OD650, 24 h, E. coli filamentation inducers, primary screen (AID 1178);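 further: growth measured as culture turbidity by optical density at 650 nm; test concentration not given here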; settings: E. coli DRC39 acrAB, higher = more signal, called active from +8 up or from −8 down
# [8] = growth of efflux-deficient E. coli DRC39 – strain DRC39, OD650, 48 h, E. coli filamentation inducers, primary screen (AID 1179);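 further: screen aims at cell division blockers that make cells filament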; settings: E. coli DRC39 delta-acrAB growth, higher = more signal, called active from +8 up or from −8 down
# [9] = viability profiling in RPMI8226 myeloma cells – cell-based, resazurin fluorescence, basal, 24 h, PK04 Diversity Set, profiling panel (AID 1180); settings: higher = more signal;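 further: RPMI8826 multiple myeloma cell line at 5000 cells per well; test concentration not given here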
# [10] = target: E3 ubiquitin-protein ligase XIAP (Homo sapiens) (UniProt P98170); test: small molecules binding XIAP protein – biophysical, small-molecule microarray, fluorescence 635 nm, primary screen (AID 1181); settings: higher = more signal;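 further: score merges 667 nm emission and signal to noise over triplicate slides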
# Chain of E3 ubiquitin-protein ligase XIAP (Homo sapiens) (P98170 whole entry, looked up): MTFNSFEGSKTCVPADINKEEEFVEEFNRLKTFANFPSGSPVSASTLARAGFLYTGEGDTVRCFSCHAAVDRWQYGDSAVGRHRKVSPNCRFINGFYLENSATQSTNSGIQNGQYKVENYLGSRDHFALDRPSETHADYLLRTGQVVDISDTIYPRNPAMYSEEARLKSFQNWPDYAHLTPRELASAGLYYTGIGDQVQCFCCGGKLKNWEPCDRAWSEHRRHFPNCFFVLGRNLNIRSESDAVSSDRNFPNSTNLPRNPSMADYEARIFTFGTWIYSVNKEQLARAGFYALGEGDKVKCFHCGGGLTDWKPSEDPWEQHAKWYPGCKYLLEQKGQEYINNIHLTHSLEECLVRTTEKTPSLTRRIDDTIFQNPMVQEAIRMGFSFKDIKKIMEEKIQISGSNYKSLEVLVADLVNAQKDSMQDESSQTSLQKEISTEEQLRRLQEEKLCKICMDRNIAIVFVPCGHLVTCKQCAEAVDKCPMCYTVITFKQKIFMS
Structure (SMILES),z-score [1],z-score [2],z-score [3],composite z-score [4],z-score [5],z-score [6],z-score [7],z-score [8],z-score [9],composite z-score [10]
CC(=O)NCCCC[C@@H]1NC(=O)[C@H]2C[C@@H](C(=O)NCCCCCCN(C)C)[C@@H](c3cccc(OCCO)c3)N2C1=O,-0.526,-1.16 (inactive),-0.143 (inactive),-0.0259 (inactive),0.42 (inactive),-0.0243 (inactive),0.617 (inactive),-0.197 (inactive),-0.696,-0.0067
C[N+](C)(C)CCCCNC(=O)[C@H]1C[C@H]2C(=O)NCC(=O)N2[C@H]1c1cccc(OCCO)c1,0.052,0.167 (inactive),-0.935 (inactive),-29.2 (active),1 (inactive),0.105 (inactive),-0.158 (inactive),-0.271 (inactive),-1.15,0.133
COCCCNC(=O)[C@@H]1c2ccccc2C(=O)N(CC23CC4CC(CC(C4)C2)C3)[C@H]1c1ccc(CO)cc1,0.172,-0.323 (inactive),-0.104 (inactive),0.297 (inactive),0.87 (inactive),0.208 (inactive),0.0488 (inactive),-0.543 (inactive),0.0917,0.03
CN(C)c1ccc(C(O)C2C=CC3C(=O)NC(=O)C3N2Nc2ccc(Cl)cc2Cl)cc1 (stereo not given),-0.492,0.454 (inactive),-1.44 (inactive),0.438 (inactive),0.683 (inactive),0.839 (inactive),0.221 (inactive),0.0462 (inactive),-1.44,0.0914
CC(C)C[C@@H]1NC(=O)[C@H](CC(C)C)NC(=O)[C@@]23C(=O)N[C@@H](Cc4ccccc4)C2[C@H](C)[C@@]2(C)O[C@H]2C3/C=C/CC/C=C/CNC1=O (stereo not given in full),-0.0096,-0.737 (inactive),0.229 (inactive),-0.744 (inactive),0.179 (inactive),0.569 (inactive),0.794 (inactive),-0.103 (inactive),0.0441,-0.02
O=C1C2C=CC(C(O)Cc3ccccc3)N(Nc3ccc([N+](=O)[O-])cc3)C2C(=O)N1c1ccccc1 (stereo not given),-0.346,-0.168 (inactive),-0.824 (inactive),-0.75 (inactive),0.946 (inactive),-0.518 (inactive),-1.22 (inactive),0.0196 (inactive),-0.358,0.202
C[C@H]1C2[C@H](Cc3ccccc3)NC(=O)[C@]23C(=O)N[C@H](Cc2ccccc2)C(=O)N[C@@H](Cc2ccccc2)C(=O)NC/C=C\C/C=C/C3[C@@H]2O[C@]12C (stereo not given in full),-0.204,-1.79 (inactive),1.03 (inactive),-0.427 (inactive),-0.234 (inactive),-0.617 (inactive),1.73 (inactive),0.9 (inactive),0.724,0.306
C=C(C)[C@@H]1CC=C(C(O)C2C=CC3C(=O)NC(=O)C3N2Nc2ccccn2)CC1 (stereo not given in full),-1.3,-0.252 (inactive),-1.48 (inactive),0.291 (inactive),1.99 (inactive),-0.0819 (inactive),-0.575 (inactive),-0.339 (inactive),-2.2,0.287
COCCOC(=O)N1C(=O)[C@@]2(c3cc(C#CC4=CCCCC4)ccc31)[C@H](C(=O)NC[C@H](O)c1ccccc1)[C@H]1C(=O)O[C@H](c3ccccc3)[C@H](c3ccccc3)N1[C@@H]2c1ccccc1OCCO,-1.57,1.76 (inactive),-4.83 (inactive),0.271 (inactive),3.52 (inactive),2.69 (inactive),-0.504 (inactive),-0.542 (inactive),-4.64,0.175
COC(=O)[C@@]1(Cc2ccc(OC)cc2)[C@H]2c3cc(C(=O)N(C)C)n(Cc4ccc(C)c(F)c4F)c3C[C@H]2CN1C(=O)c1ccccc1,0.819,1.45 (inactive),0.468 (inactive),0.164 (inactive),0.0944 (inactive),2.26 (inactive),0.423 (inactive),-0.373 (inactive),1.37,0.385
CCCN1C(=O)[C@@]2(CCS(=O)(=O)c3ccccc3)N=C(c3ccc(OCCCO)cc3)O[C@H]2c2ccccc21,-0.561,1.27 (inactive),-1.03 (inactive),2.02 (inactive),0.469 (inactive),1.56 (inactive),0.861 (inactive),0.163 (inactive),-2.15,-0.072
COc1ccc([Si](C)(C)[C@H]2[C@H](CC(=O)N(CCO)Cc3ccccc3)O[C@@]3(C(=O)N(C)c4ccccc43)[C@@H]2C)cc1,0.514,-1.42 (inactive),-0.0262 (inactive),-0.0113 (inactive),0.72 (inactive),0.11 (inactive),0.681 (inactive),0.455 (inactive),0.216,0.001
C=CC[C@]1(C(=O)N2CCCCC2)N=C(c2ccc(OCCCO)cc2)O[C@H]1c1ccccc1N=[N+]=[N-],-0.0748,-0.807 (inactive),-1.91 (inactive),2.06 (inactive),0.274 (inactive),1.55 (inactive),0.16 (inactive),-0.58 (inactive),-1.15,1.74
O=C(NCc1ccccc1)[C@@]1(Cc2ccccc2)COC(c2ccc(OCCCO)cc2)=N1,-2.41,0.0178 (inactive),-6.53 (inactive),1.1 (inactive),0.162 (inactive),3.65 (inactive),0.11 (inactive),-0.762 (inactive),-5.69,-0.217
Cc1ccc(S[C@]2(C(=O)O)CC(=O)N(Cc3cc(C(F)(F)F)cc(C(F)(F)F)c3)[C@@H]2c2ccc(CO)cc2I)cc1,-0.101,-3.06 (inactive),-2.57 (inactive),0.0643 (inactive),-0.481 (inactive),0.555 (inactive),0.0907 (inactive),-0.0983 (inactive),-1.47,-0.136
[N-]=[N+]=NCc1ccccc1[C@H]1OC(c2ccc(OCCCO)cc2)=N[C@@]1(Cc1ccccc1N=[N+]=[N-])C(=O)NCc1ccccc1,-0.494,0.745 (inactive),-2.31 (inactive),0.545 (inactive),2.26 (inactive),1.95 (inactive),0.134 (inactive),-0.321 (inactive),-1.52,-0.117
CC(=O)NCCCC[C@@H]1NC(=O)[C@H]2C[C@@H](C(=O)NCCCCCCN(C)C)[C@@H](c3ccc(O)cc3)N2C1=O,-0.666,-0.191 (inactive),-1.56 (inactive),-0.231 (inactive),-0.0059 (inactive),-0.0236 (inactive),-1.04 (inactive),-1.53 (inactive),-1.28,0.217
O=C1C[C@@](C(=O)NCCN2CCOCC2)(c2ccc([N+](=O)[O-])cc2)[C@@H](c2ccc(CO)cc2)N1C1CCCCC1,-0.0886,-0.359 (inactive),0.836 (inactive),0.231 (inactive),0.292 (inactive),-0.206 (inactive),0.497 (inactive),0.274 (inactive),0.906,-0.142
C=C(CCCC)/C(=C/C[C@@H](OC(=O)c1ccncc1)c1ccc(CO)o1)c1cnc2ccccc2c1,-0.0346,-1.95 (inactive),0.82 (inactive),-7.54 (inactive),0.154 (inactive),-0.27 (inactive),0.698 (inactive),0.29 (inactive),0.501,0.451
CC1CC/C=C\[C@H]2OC34C=CCN(Cn5nnc6ccccc65)C(=O)[C@H]3N(C(C)CO)C(=O)[C@@H]4C2C(=O)O1 (stereo not given in full),0.142,-0.0496 (inactive),0.035 (inactive),0.853 (inactive),-0.0837 (inactive),0.472 (inactive),0.756 (inactive),0.665 (inactive),0.0911,0.282
C=CC[C@]1(C(=O)O)N=C(c2ccc(OCCCO)cc2)O[C@H]1c1ccccc1N=[N+]=[N-],0.912,-0.761 (inactive),0.777 (inactive),0.589 (inactive),-1.1 (inactive),1.21 (inactive),2.63 (inactive),1.65 (inactive),0.248,-0.0095
CC(C)NC(=O)[C@@]1(Cc2ccccc2I)c2ccccc2C(=O)N(C2CCCCC2)[C@H]1c1ccc(CO)cc1,0.524,-0.557 (inactive),0.224 (inactive),-1.45 (inactive),0.593 (inactive),1.31 (inactive),0.545 (inactive),0.267 (inactive),0.751,0.106
CCCC=C(CCC)[C@@H](NS(=O)(=O)c1cccc(C(F)(F)F)c1)c1ccc(C(=O)OC)cc1,1.18,0.661 (inactive),0.179 (inactive),-0.237 (inactive),-0.94 (inactive),-0.279 (inactive),-0.0305 (inactive),-0.0262 (inactive),-0.16,0.0506
COC(=O)[C@@]1(Cc2ccc(OC)cc2)[C@H]2c3cc(C(=O)N(C)C)n(CCc4ccc(OC)c(Br)c4)c3C[C@H]2CN1C(=O)c1ccccc1,-0.575,1.36 (inactive),-2.09 (inactive),0.125 (inactive),1.22 (inactive),0.961 (inactive),-0.307 (inactive),-0.025 (inactive),-3.63,-0.0848
C=C(COC)C(=O)CC[C@H](OC(=O)c1ccccc1-c1ccccc1C(=O)O)c1cccc(OCCO)c1,-1.06,-17.1 (active),-0.805 (inactive),-6.66 (inactive),1.99 (inactive),-5.09 (inactive),-1.27 (inactive),-1.04 (inactive),-0.858,0.511
O=C1C2C=CC(C(O)C(c3ccccc3)c3ccccc3)N(Nc3ccc([N+](=O)[O-])cc3)C2C(=O)N1c1ccccc1 (stereo not given),0.867,0.852 (inactive),0.0597 (inactive),0.665 (inactive),0.89 (inactive),0.601 (inactive),-1.12 (inactive),0.058 (inactive),-1.03,0.0553
